Compound activity deposited in PubChem BioAssay by National Center for Advancing Translational Sciences (NCATS).
Compounds with a hit are over-represented: about 3.1% of the library has one in this group of screens.
PLK1 PBD inh = qHTS for Inhibitors of PLK1-PDB (polo-like kinase 1 - polo-box domain): Primary Screen. Potency, µM, for inactives: max response, negative = inhibition, usual class: inhibitors. Plk1 PBD binding of FITC phosphopeptide, fluorescence polarization. 2.8% of 360,000 active. AID 720504, 2013. Serine/threonine-protein kinase PLK1 (Homo sapiens), P53350; further: potency means the concentration at half of the fitted maximal effect; series mostly up to about 57 µM; nearly all actives have a fitted effect of over 65% in size
GLS inhibitor = qHTS for Inhibitors of Glutaminase (GLS). Glutaminase kidney isoform, mitochondrial (Homo sapiens), O94925. GLS enzymatic activity, qHTS titration. Potency, µM (highest dose often 45.5 µM), without a hit: at the highest dose activity change, negative = inhibition, hits mostly inhibitors. 0.21% of 410,000 active. AID 624170, 2012; further: potency means the concentration at half of the fitted maximal effect
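hKGA in 45 mM KH2PO4 pH 8.2, 0.02% Tween-20 with pin-transferred compounds; 1 mM L-glutamine (stock) plus glutamate oxidase/HRP/Amplex Red coupling added. Fluorescence read initially and after 30 min at RT.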
GCN5L2 inh = qHTS Assay for Inhibitors of GCN5L2; GCN5L2 HAT assay, ThioGlo1 CoA-SH fluorescence; Potency, µM (top dose mostly 58.9 µM), inactives show top-dose activity change, negative = inhibition, usual class: inhibitors; 0.21% of 390,000 active; AID 504327, 2011; further: potency means the concentration at half of the fitted maximal effect
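Fluorescence readout, Ex340nm/Em540nm: ThioGlo1 (50uM final) reacts with free CoA thiol released as 20nM GCN5L2 acetylates H3(1-25) peptide (75uM) using acetyl-CoA (70uM). Compound and enzyme sat 15 min beforehand; 20 min room-temperature reaction.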
VDR inh = Inhibitors of the vitamin D receptor (VDR): qHTS | Vitamin D3 receptor (Homo sapiens), P11473 | VDR-SRC2-3 peptide fluorescence polarization, 2 h | Potency, µM, inactives show max response, negative = inhibition, usual class: inhibitors | 0.93% of 400,000 active; further: potency means the concentration at half of the fitted maximal effect
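The screen uses fluorescence polarization to detect compounds that interfere with recruitment of the SRC2-3 coactivator peptide to VDR; plates are read after 2 h at room temperature.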
PI4K2A block = qHTS for small molecular inhibitors of PI4K2A | purified PI4K2A, ADP-Glo luminescence, 1 h; active compounds read low | activity change, negative = inhibition, % at 76.9 µM | 0.13% of 420,000 active | AID 1346378, 2018; in the data active means activity change below about -50%; inconclusive means mostly about -30% to -49%;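 further: -100% = wells without enzyme as full effect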
Target sequence (Q9BTU6 whole entry, looked up): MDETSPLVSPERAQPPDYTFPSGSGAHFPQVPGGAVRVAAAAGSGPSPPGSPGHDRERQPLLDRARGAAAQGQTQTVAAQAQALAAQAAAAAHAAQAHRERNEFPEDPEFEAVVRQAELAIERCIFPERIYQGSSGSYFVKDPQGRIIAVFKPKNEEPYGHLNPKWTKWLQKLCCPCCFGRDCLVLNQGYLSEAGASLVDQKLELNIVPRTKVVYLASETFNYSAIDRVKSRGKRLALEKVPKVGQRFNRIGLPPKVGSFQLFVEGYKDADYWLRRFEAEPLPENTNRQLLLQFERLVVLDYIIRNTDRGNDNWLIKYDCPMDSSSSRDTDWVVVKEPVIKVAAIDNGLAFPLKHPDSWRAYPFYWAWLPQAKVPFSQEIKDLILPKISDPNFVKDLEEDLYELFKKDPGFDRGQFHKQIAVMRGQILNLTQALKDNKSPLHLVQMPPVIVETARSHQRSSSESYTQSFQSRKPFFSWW
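ADP-Glo luminescence measured ADP generated by PI4K2A enzyme (4 ug/mL before mixing) with 1.2 mM PI substrate (pre-mix) and 300 microM ATP (pre-mix). Tris pH7.5 buffer with MgCl2, Triton X-100; 1 h reaction at ambient temperature.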
* hit, by the source's call; ! = not confirmed by another sample. Unless noted, the call rests on the fitted dose curve; in most records, active means well fitted curve in the direction sought with a large enough effect; inconclusive means small, poorly fitted or top-dose-only effect, or another doubt; inactive means no such curve, though single readings can be large; an effect the other way counts as inactive or inconclusive. Unless noted, on the % scale 0 is the no-effect control and ±100 the full control effect.

What do the screens show for `O=C(Nc1ccccc1Cl)c1ccccc1`?
PLK1 PBD inh: 9.6%; GLS inhibitor: 5.1%; GCN5L2 inh: -5.4%; VDR inh: -7.2%; PI4K2A block: 1.8

Results for S=C1NC2(CCCCC2)NN1c1ccccc1 ?
PLK1 PBD inh: -2.4%; GLS inhibitor: 5.2%; GCN5L2 inh: 17.8µM*; VDR inh: -5.0%; PI4K2A block: -0.6

How did COC(=O)NCC12CC3CC(C1)CC(CNC(=O)OC)(C3)C2 do in these assays?
PLK1 PBD inh: 11.9µM*; GLS inhibitor: -5.7%; GCN5L2 inh: 0.6%; VDR inh: -2.6%; PI4K2A block: 3.0

Results for O=c1cc(-c2ccccc2Cl)oc2cc(O)cc(O)c12 ?
PLK1 PBD inh: -8.7%; GLS inhibitor: 10.8%; GCN5L2 inh: -22.6%; VDR inh: -0.5%; PI4K2A block: -4.4

How did CCOc1ccc(NC(=O)CSc2nnc3c(n2)[nH]c2ccc(S(=O)(=O)N(C)C)cc23)cc1 do in these assays?
VDR inh: 31.2%

What do the screens show for `COC(=O)CS(=O)(=O)c1nnc([C@H](Cc2ccccc2)NC(=O)OC(C)(C)C)o1`?
PLK1 PBD inh: 10.6µM*; GLS inhibitor: 8.9%; GCN5L2 inh: -7.0%; VDR inh: inconclusive; PI4K2A block: 38.4

How did CCOc1ccc2ccccc2c1C(=O)N[C@@H]1C(=O)N2[C@@H]1SC(C)(C)[C@@H]2C(=O)O do in these assays?
PLK1 PBD inh: -7.2%; GLS inhibitor: 3.98µM*!; GCN5L2 inh: -5.6%; VDR inh: -11.2%; PI4K2A block: -2.1

How did CCNC(=O)/C(C#N)=C/c1c(N2CCN(c3ccc(OC)cc3)CC2)nc2c(C)cccn2c1=O do in these assays?
PLK1 PBD inh: 23.8µM*; GLS inhibitor: -28.0%; GCN5L2 inh: -5.4%; VDR inh: inconclusive; PI4K2A block: -0.7

Results for CCCN1C(=O)/C(=C/c2ccncc2)SC1=S ?
PLK1 PBD inh: -16.9%; GLS inhibitor: 5.9%; GCN5L2 inh: 2.8%; VDR inh: inconclusive; PI4K2A block: 2.0

Results for COc1ccc(/C=C/C(=O)c2cccs2)c(OC)c1 ?
GCN5L2 inh: inconclusive; VDR inh: 11.2µM*

Results for O=C(O)CCN1C(=O)c2ccc(NC(=O)CSc3ccccc3)cc2C1=O ?
PLK1 PBD inh: 26.7µM*; GLS inhibitor: 6.1%; GCN5L2 inh: 4.9%; VDR inh: inconclusive; PI4K2A block: 0.1

How did Cc1ccc(S(=O)(=O)N2[C@@H](c3ccc(C(C)(C)C)cc3)C(C(=O)O)=CC[C@H]2c2cccc(Cl)c2)cc1 do in these assays?
PLK1 PBD inh: 21.2µM*; GLS inhibitor: -13.0%; GCN5L2 inh: inconclusive; VDR inh: inconclusive; PI4K2A block: -0.9

Results for O=C(CN1CCN(c2ccccc2)CC1)Nc1nccs1 ?
PLK1 PBD inh: -0.7%; GLS inhibitor: 22.5%; GCN5L2 inh: -14.7%; VDR inh: 11.7%; PI4K2A block: 5.9

What do the screens show for `COCCOC(=O)C1=C(C)NC(C)=C(C(=O)OC/C=C/c2ccccc2)C1c1cccc([N+](=O)[O-])c1` (stereo unspecified)?
GLS inhibitor: -6.1%; GCN5L2 inh: -18.3%; VDR inh: -3.0%; PI4K2A block: 3.6

What do the screens show for `COC(=O)[C@H](C(C)C)N1Cc2nnn(CC3CCCCC3)c2-c2cc(F)ccc2S1(=O)=O`?
PI4K2A block: 0.8

What do the screens show for `COCCCn1c(C(=O)N2CCOCC2)cc2c(=O)n3ccccc3nc21`?
PLK1 PBD inh: -5.9%; GLS inhibitor: 11.4%; GCN5L2 inh: inconclusive; VDR inh: 16.6%; PI4K2A block: 2.7

What do the screens show for `Cc1ccccc1OCC(=O)NC(=S)Nc1ccc2c3c(cccc13)CC2`?
PLK1 PBD inh: 2.99µM*; GLS inhibitor: inconclusive; GCN5L2 inh: -3.2%; VDR inh: -25.1%; PI4K2A block: -11.4

How did COc1cccc(NC(=O)c2ccc3c(O)c(S(=O)(=O)c4ccccc4)c(=O)[nH]c3c2)c1 do in these assays?
PLK1 PBD inh: 23.8µM*; GLS inhibitor: 16.7%; GCN5L2 inh: -5.8%; VDR inh: inconclusive; PI4K2A block: 7.2

How did Cn1c(N)c(C#N)c2c(c1=S)COC(C)(C)C2 do in these assays?
PLK1 PBD inh: -8.4%; GLS inhibitor: 9.3%; GCN5L2 inh: -0.3%; VDR inh: -2.8%; PI4K2A block: -2.4

What do the screens show for `Cc1nn(-c2ccccc2)c2c1C(c1ccc(Br)s1)C(C#N)=C(N)O2` (stereo unspecified)?
PLK1 PBD inh: inconclusive; GLS inhibitor: -4.3%; GCN5L2 inh: -0.9%; VDR inh: -26.8%; PI4K2A block: -28.7

What do the screens show for `CC1Cc2ccccc2N1Cc1cc(=O)n2ccsc2n1` (stereo unspecified)?
PLK1 PBD inh: 23.8µM*; GLS inhibitor: inconclusive; GCN5L2 inh: -10.1%; VDR inh: -12.9%; PI4K2A block: -22.3

How did CCOC(=O)[C@]12CCCC=C1N(Cc1ccc(OC)cc1)C(=O)[C@@H]2CC(=O)NCc1cccc2ccccc12 do in these assays?
PI4K2A block: 0.9

Results for C=CCC(NCc1ccccc1)c1ccc(Cl)cc1 (stereo unspecified) ?
PLK1 PBD inh: -1.8%; GLS inhibitor: 7.8%; GCN5L2 inh: -5.1%; VDR inh: 5.6%; PI4K2A block: 1.9

How did CC(C)(C)c1ccc(/C=N/NC(=S)Nc2cccnc2)cc1 do in these assays?
GCN5L2 inh: -2.4%

How did Oc1ccccc1C(=S)N1CCCCC1 do in these assays?
PLK1 PBD inh: 26.7µM*; GLS inhibitor: -8.9%; GCN5L2 inh: 0.8%; VDR inh: -21.8%; PI4K2A block: -27.7

Results for COCC(=O)Nc1ccc(S(=O)(=O)NCC2CCCO2)cc1 (stereo unspecified) ?
PLK1 PBD inh: -3.6%; GLS inhibitor: 2.0%; GCN5L2 inh: -10.3%; VDR inh: -2.5%; PI4K2A block: -0.1

Results for CC(C)c1ccc(CN2C(=O)NC3(CCCCCC3)C2=O)cc1 ?
PLK1 PBD inh: 26.7µM*; GLS inhibitor: -3.2%; GCN5L2 inh: -6.6%; VDR inh: -17.3%; PI4K2A block: 8.5

How did CCC(C(=O)NCc1ccccc1OC)n1nc(C)n2c(cc3occc32)c1=O (stereo unspecified) do in these assays?
PLK1 PBD inh: -1.8%; GLS inhibitor: -5.7%; GCN5L2 inh: -3.8%; VDR inh: 0.0%; PI4K2A block: -5.2

How did COc1ccc(CCNC(=O)c2nc(-c3ccc(Cl)cc3)n3c2CCCCC3)c(OC)c1 do in these assays?
GLS inhibitor: 1.7%; GCN5L2 inh: -16.4%; VDR inh: 12.9%; PI4K2A block: 4.6

What do the screens show for `COC(=O)NC(c1ccccc1)c1c[nH]c2ccc(OC)cc12` (stereo unspecified)?
VDR inh: -0.3%
